Measured values: PubChem BioAssay (NCI)
Compounds without any hit were thinned out: in the full panel of roughly 83,000, 20% have a hit.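 Compound tested at a single concentration for 48 hours in 96-well plates; a percent growth value below 10 was scored as active.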 Active and inactive are the calls of the source.

How the values were obtained:
Assay in all cases: NCI-60 one-dose screen, 48 h (100 = growth as untreated, 0 = no growth, -100 = all killed)
[1] = test system: SK-MEL-2 melanoma; details: 10 µM unless noted
[2] = test system: EKVX NSCLC; details: 10 µM unless noted
[3] = test system: SN12C renal; details: 10 µM unless noted
[4] = test system: UO-31 renal; details: 10 µM unless noted
[5] = test system: TK-10 renal; details: 10 µM unless noted
[6] = test system: ACHN renal; details: 10 µM unless noted
[7] = test system: CAKI-1 renal; details: 10 µM unless noted
[8] = test system: A498 renal; details: 10 µM unless noted
[9] = test system: CCRF-CEM leukemia; details: 10 µM unless noted
[10] = test system: MOLT-4 leukemia; details: 10 µM unless noted
[11] = test system: SR leukemia; details: 10 µM unless noted
[12] = test system: RPMI-8226 leukemia; details: 10 µM unless noted
[13] = test system: OVCAR-8 ovarian; details: 10 µM unless noted
[14] = test system: OVCAR-5 ovarian; details: 10 µM unless noted
[15] = test system: OVCAR-4 ovarian; details: 10 µM
[16] = test system: IGROV1 ovarian; details: 10 µM unless noted
[17] = test system: OVCAR-3 ovarian; details: 10 µM unless noted
[18] = test system: HS 578T breast; details: 10 µM unless noted
[19] = test system: NCI/ADR-RES ovarian; details: 10 µM unless noted
[20] = test system: SK-OV-3 ovarian; details: 10 µM unless noted

Measured: growth

C#C[C@]1(O)CC[C@H]2[C@@H]3CC=C4c5nc(Nc6ccc(OC)cc6OC)sc5CC[C@]4(C)[C@H]3CC[C@@]21C
inactive: [2] 24.7% | [3] 37.6% | [4] 13.2% | [5] 51.3% | [6] 32.6% | [7] 26.4% | [9] 16.9% | [13] 59.4% | [14] 51.7% | [15] 44.7% | [16] 43.2% | [17] 26.4% | [19] 50.3%
active: [1] -10.1% | [8] -56% | [10] 4.56% | [11] 5.67% | [12] -26.1% | [18] -12.7%

CCn1cc(-c2[nH]c(=S)ncc2-c2ccc(Cl)cc2)c(-c2ccc(Br)cc2)n1
inactive: [1] 72% | [2] 85.7% | [3] 85.1% | [4] 89.4% | [5] 109% | [6] 91.1% | [7] 98.5% | [8] 106% | [9] 97.8% | [10] 97.2% | [11] 93.1% | [12] 77.6% | [13] 86.9% | [14] 90.5% | [15] 94.2% | [16] 81.5% | [17] 97.4% | [18] 108% | [19] 82.5%

C[C@]12CCc3nc(Nc4ccccc4)sc3C1=CC[C@@H]1[C@@H]2CC[C@]2(C)/C(=N/NC(N)=S)CC[C@@H]12
inactive: [1] 66.9% | [2] 78.2% | [3] 49.2% | [4] 60% | [5] 38.3% | [6] 31.6% | [7] 49.6% | [8] 48% | [9] 18.7% | [11] 13.1% | [13] 56.9% | [14] 91.5% | [15] 35.9% | [16] 69.1% | [18] 55.9% | [19] 53.6%
active: [10] 8.01% | [12] -1.05% | [17] -21.2%

C#C[C@]1(O)CC[C@H]2[C@@H]3CC=C4c5nc(N)sc5CC[C@]4(C)[C@H]3CC[C@@]21C
inactive: [1] 58.8% | [2] 53.7% | [3] 82.2% | [4] 90.4% | [5] 80.4% | [6] 79.6% | [7] 54.9% | [8] 36.4% | [9] 77.7% | [10] 36.9% | [11] 23.6% | [13] 85.3% | [14] 88.5% | [15] 63.4% | [16] 71.8% | [17] 47.2% | [19] 62.1%
active: [12] -7.97% | [18] 6.1%

CCOC(=O)C(=Cc1ccccc1[N+](=O)[O-])C(=O)OCC
inactive: [1] 12% | [2] 68.6% | [3] 24.5% | [4] 41.5% | [5] 22.1% | [6] 16.9% | [7] 24.1% | [8] 122% | [10] 11.1% | [12] 10.7% | [13] 12.2% | [15] 24.7% | [20] 62.4%
active: [9] 2.19% | [11] -10% | [14] -31.5% | [17] -20.7% | [19] -29.4%

CCCCCn1c(C)cc(/C=C\c2ccc3cc(C)ccc3[n+]2C)c1C
inactive: [14] 12% | [19] 59.1%
active: [1] -81.9% | [2] -47.9% | [3] -90.3% | [4] -61.4% | [5] -57.6% | [6] -89.3% | [7] -80.3% | [8] -46% | [9] -13.3% | [10] 7.02% | [11] 9.57% | [12] -43.5% | [13] -69.5% | [15] -8.22% | [16] -84% | [17] -72.7% | [18] -24.4%

COc1ccc(NCc2cn(-c3ccc(C(=O)O)cc3)nc2-c2ccc(C(=O)O)cc2)cc1C(F)(F)F
inactive: [1] 106% | [2] 84.2% | [3] 95.3% | [4] 88.1% | [5] 83% | [6] 98.1% | [7] 86.3% | [8] 81.2% | [10] 123% | [11] 131% | [12] 88.4% | [13] 103% | [14] 93.3% | [15] 93.3% | [16] 99.7% | [17] 105% | [18] 83.2% | [19] 105%
active: [9] -50.4%

CCOC(=O)C(C(C)=O)c1nc2sc3cc(Cl)c(Cl)cc3n2c(=O)c1C#N (stereo not given)
inactive: [1] 108% | [2] 86% | [3] 98.8% | [4] 58.4% | [5] 145% | [6] 101% | [7] 96.2% | [8] 142% | [9] 96.7% | [10] 89.6% | [11] 105% | [12] 98.6% | [13] 92.8% | [14] 122% | [15] 94.5% | [20] 83.2% | [17] 112% | [19] 106%
